In PubChem BioAssay (NCI):
This is part of a sample that, as a whole, favours compounds with a hit. Of some 83,000 tested, about 20% had one in any assay.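 For each line, cells grew in 96-well plates with the test compound present at a single concentration for 48 hours.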 Values without a mark were called inactive. Active and inactive are the calls of the source. The calls were made as follows: active = growth percent below 10; inactive = the rest.

Columns and labels:
Test in all cases: NCI-60 one-dose screen, 48 h (100 = growth as untreated, 0 = no growth, -100 = all killed)
[1] = tested on: DU-145 prostate; conditions: 10 µM unless noted
[2] = tested on: K-562 leukemia; conditions: 10 µM unless noted
[3] = tested on: MALME-3M melanoma; conditions: 10 µM unless noted
[4] = tested on: MDA-MB-231 breast; conditions: 10 µM unless noted
[5] = tested on: RXF 393 renal; conditions: 10 µM unless noted
[6] = tested on: SF-268 CNS; conditions: 10 µM unless noted
[7] = tested on: SF-295 CNS; conditions: 10 µM unless noted
[8] = tested on: SF-539 CNS; conditions: 10 µM unless noted
[9] = tested on: UACC-257 melanoma; conditions: 10 µM
[10] = tested on: M14 melanoma; conditions: 10 µM unless noted
[11] = tested on: HCT-15 colon; conditions: 10 µM unless noted
[12] = tested on: HT29 colon; conditions: 10 µM unless noted
[13] = tested on: SNB-75 CNS; conditions: 10 µM unless noted
[14] = tested on: SNB-19 CNS; conditions: 10 µM unless noted
[15] = tested on: U251 CNS; conditions: 10 µM unless noted
[16] = tested on: PC-3 prostate; conditions: 10 µM unless noted
[17] = tested on: SK-MEL-5 melanoma; conditions: 10 µM unless noted
[18] = tested on: UACC-62 melanoma; conditions: 10 µM unless noted
[19] = tested on: LOX IMVI melanoma; conditions: 10 µM unless noted
[20] = tested on: SK-MEL-28 melanoma; conditions: 10 µM unless noted

SMILES	growth [1] [%]	growth [2]	growth [3] [%]	growth [4] [%]	growth [5]	growth [6] [%]	growth [7]	growth [8]	growth [9] [%]	growth [10]	growth [11]	growth [12]	growth [13]	growth [14]	growth [15]	growth [16]	growth [17]	growth [18]	growth [19]	growth [20]
O=C(Nc1ccc(-c2nc(-c3cccc(O)c3)c(-c3ccnc(Br)c3)[nH]2)cc1)c1ccccc1	35.5	1.18% (active)	16.9	30.2	-37.1% (active)	29.2	-56.4% (active)	16.6%	45.8	22.6%	7.12% (active)	12.2%	-2.13% (active)	23.3%	20.8%	6.14% (active)	-67% (active)	22.1%	3.27% (active)	34.2%
CCN(CC)Cc1c(-c2cccc(OC(F)(F)F)c2)[nH]c2ccc(N3CCCC3)cc2c1=O	99.7	87.8%	86	87	74.1%	89.1	102%	95%	91.3	96.9%	90.1%	104%	88.1%	90.6%	99.6%	90.5%	98.3%	82.7%	90.9%	92.2%
O=C(C[n+]1ccnc2ccccc21)c1ccc(O)c(O)c1	47.3	16.6%	54.7	55.3	17%	85.7	87.5%	53.1%	57.8	61.3%	12.8%	18.3%	98.2%	80.8%	63.8%	44.7%	81.6%	54.6%	8.68% (active)	63.3%
CCOC(=O)c1ccc(N/C=C/C(=O)c2ccccc2)cc1	101	98.8%	107	105	99%	102	93.4%	101%	108	97%	86.2%	103%	97%	92.1%	99.7%	95.7%	99.4%	87.5%	96.3%	97.2%
COc1ccc(/C=N/Nc2nc(Nc3ccccc3)nc(Nc3ccc(S(N)(=O)=O)cc3)n2)cc1	65.3	49.4%	81.3	67.2	22.9%	90.9	70.4%	48%	96.4	74.9%	68.2%	55.3%	81.9%	86.3%	66.8%	75.8%	74.6%	87%	52.5%	78.5%
CCc1ccc(NC(=O)N[C@@H](Cc2cccc(F)c2)C(=O)N[C@@H]2C(=O)N3CCC[C@H]3C(=O)N3CCCC[C@H]3C(=O)N[C@@H](CO)C(=O)N3C[C@H](C)C[C@H]3C(=O)O[C@H]2C)c(F)c1	26.9	20.1%	41.5	35.2	-11.7% (active)	30.6	15.8%	39.8%	16	21.4%	15.1%	36.1%	26.4%	28.1%	30.9%	17.5%	0.508% (active)	27.2%	24.9%	44.6%
CC[C@]12C=CCN3CC[C@]4(C(=C(C(=O)OC)C1)Nc1cc5c(cc14)[C@@H]1[C@H](O5)[C@@H](O)[C@@]4(CC)CC(C(=O)OC)=C5Nc6cc(OC)ccc6[C@@]56CCN1[C@@H]46)[C@@H]32	22.6	9.45% (active)	25	20.4	-39.2% (active)	14.9	15.4%	-4.82% (active)	29.5	9.29% (active)	-19.9% (active)	2.83% (active)	21.1%	3.1% (active)	3.18% (active)	9.02% (active)	-2.36% (active)	8.98% (active)	-85.9% (active)	1.92% (active)
